The record followed here is ChEMBL document CHEMBL3433997, “St. Jude Leishmania screening dataset” (2016).

Type in all cases: functional
Experiment [1] concerns the target Solute carrier family 2, facilitated glucose transporter member 1 (Homo sapiens) (UniProt P11166). Kind of experiment: ST_JUDE_LEISH: Cytotoxicity at 2uM final concentration against transgenic Leishmania Mexicana promastigotes LmGLUT1 that are glucose transport deficient and complemented with the human glucose transporter GLUT1. Activity is measured by DNA content using SYBR green in vitro.

The target in experiment [2] is Hexose transporter 1 (Plasmodium falciparum) (UniProt O97467). Nature of the experiment: ST_JUDE_LEISH: Cytotoxicity at 2uM final concentration against transgenic Leishmania Mexicana promastigotes LmPfHT that are glucose transport deficient and complemented with the Plasmodium falciparum hexose transporter. Activity is measured by DNA content using SYBR green in vitro.

The target in experiment [3] is Glucose transporter (Leishmania mexicana) (UniProt O61059). Nature of the experiment: ST_JUDE_LEISH: Cytotoxicity at 2uM final concentration against transgenic Leishmania Mexicana promastigotes LmGT2 that are glucose transport deficient and complemented with the L. Mexicana glucose transporter 2. Activity is measured by DNA content using SYBR green in vitro.

Sequence of Solute carrier family 2, facilitated glucose transporter member 1 (Homo sapiens) (P11166 whole entry): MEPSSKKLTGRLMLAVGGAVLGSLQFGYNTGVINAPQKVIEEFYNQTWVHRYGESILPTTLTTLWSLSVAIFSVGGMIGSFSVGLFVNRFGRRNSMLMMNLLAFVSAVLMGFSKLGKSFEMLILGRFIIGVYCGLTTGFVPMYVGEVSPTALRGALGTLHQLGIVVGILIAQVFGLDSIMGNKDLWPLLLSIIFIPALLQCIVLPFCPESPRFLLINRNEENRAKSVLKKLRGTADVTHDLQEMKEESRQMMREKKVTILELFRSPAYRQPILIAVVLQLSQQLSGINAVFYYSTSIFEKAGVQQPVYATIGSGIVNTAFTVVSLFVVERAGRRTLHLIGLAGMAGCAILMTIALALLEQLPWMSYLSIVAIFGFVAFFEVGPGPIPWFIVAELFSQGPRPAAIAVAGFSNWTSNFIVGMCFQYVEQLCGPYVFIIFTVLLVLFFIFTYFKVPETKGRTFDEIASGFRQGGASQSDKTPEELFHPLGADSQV

As to `CS(=O)(=O)Nc1ccc2c(C3CCN(CCC4CCN(C(=O)/C=C/c5ccc(Cl)c(Cl)c5)CC4)CC3)c[nH]c2c1`, the inhibition (as a rule, the change of the read-out against control, counted positive when it falls) in experiment [1] was determined as 4.12%; in experiment [2], 3.65%; in experiment [3], 4.12%.
Take `Cc1ccc(S(=O)(=O)n2cc(-c3ccnc(N)c3)c3cc(Br)cnc32)cc1`: the figures for the inhibition in experiment [1], in experiment [2] and in experiment [3] were 4.4%, 4.2% and 1.4%, respectively.
Take `CC(C)(C)c1ccc(-c2nnc(N)nc2N)cc1`: the inhibition came to 1.1% in experiment [1], 0.43% in experiment [2] and 0.09% in experiment [3].
As to `CCOc1ccc(C(C)NC(=O)c2ccc(OC)c(Br)c2)cc1OCC` (stereo not given), the results for the inhibition in experiment [1], in experiment [2] and in experiment [3] were 1.14%, -0.71% and -0.9%, respectively.
As to `Cc1cc2c3c(N)nc(N)nc3ccc2n1C(C)C`, the inhibition in experiment [1] was 75.6%; in experiment [2] it was 79.8%; in experiment [3] it was 67.2%.
Take `Cc1cc(C)cc(OCC(O)CN(CCN2CCOCC2)C(=O)Nc2ccc(Br)cc2)c1` (stereo not given): the inhibition stood at 12.2% in experiment [1], 9.85% in experiment [2] and 13.4% in experiment [3].
With `COc1ccc([N+](=O)[O-])cc1N(Cc1ccccc1-c1ccccc1)S(=O)(=O)c1ccc(C(F)(F)F)cc1[N+](=O)[O-]`, the figures for the inhibition in experiment [1], in experiment [2] and in experiment [3] were 8.36%, 5.46% and -1.25%, respectively.
Regarding `Cc1ccc2c(=O)c3cc(C)ccc3[nH]c2c1`, the values for the inhibition in experiment [1], in experiment [2] and in experiment [3] were 3.4%, 0.93% and 0.54%, respectively.
Consider `N#Cc1ccc(CN2CCCN(Cc3cccc(NC(=O)c4ccc(Cl)c(Cl)c4)c3)CC2)cc1`, for which the results for the inhibition in experiment [1], in experiment [2] and in experiment [3] were 9.73%, 7.09% and 9.89%, respectively.
Turning to `O=c1cc(NCCCNC2CCOc3c(I)cc(Cl)cc32)[nH]c2ccccc12` (stereo not given), the inhibition worked out at 2.44% in experiment [1], 4.6% in experiment [2] and 1.03% in experiment [3].
Taken in the same sequence, the figures for `C(=NN=c1cc(-c2ccccc2)[nH]c2ccccc12)c1cccnc1` were 15.1%, 11.7% and 6.62%.
The like results for `CCN1CCC(N(Cc2ccc(-c3ccc(C(F)(F)F)cc3)o2)C(=O)Cn2c(CCc3cccc(F)c3F)nc(=O)c3ccccc32)CC1` were, in that order, 11.3%, 10.6% and 11.7%.
Consider `CC(C)C[C@H](NC(=O)c1cc2ccccc2s1)C(=O)N[C@H]1CCN(Cc2ccc(OC3CCN(C)C3)c(Cl)c2)C1` (stereo not given in full), for which the inhibition in experiment [1] was 1.48%; in experiment [2] it was 2.37%; in experiment [3], -0.19%.
Turning to `NCc1ccc(CNCc2ccc(-c3ccc(-c4nc5cc(C(F)(F)F)ccc5[nH]4)s3)cc2)cc1`, the figures for the inhibition in experiment [1], in experiment [2] and in experiment [3] were 0.59%, 1.45% and 0.6%, respectively.
Regarding `O=C(/C=N/O)Nc1ccccc1[N+](=O)[O-]`, the inhibition is -1.31% in experiment [1], 0.8% in experiment [2] and 0.39% in experiment [3].
As for `O=C(Nc1cccc(N2CCC(NCc3cccnc3)CC2)c1)c1cccc(C(F)(F)F)c1`, the inhibition in experiment [1] was 1.16%; in experiment [2], 1%; in experiment [3], -0.6%.
Consider `Cn1cncc1-c1cc2c(Nc3ccc(OCc4ccccc4)cc3)ncnc2cn1`, for which the values for the inhibition in experiment [1], in experiment [2] and in experiment [3] were 4.63%, 5.99% and 1.66%, respectively.
Regarding `COc1cc(CNCCCCCCNCc2cc(OC)c3ccccc3c2OC)c(OC)c2ccccc12`, the inhibition in experiment [1] is 8.25%; in experiment [2] it was 11.8%; in experiment [3] it was 13.6%.
Consider `O=c1cc(NCCCNCc2sc(Br)nc2Br)[nH]c2ccccc12`, for which the inhibition was 3.62% in experiment [1], 4.14% in experiment [2] and 4.34% in experiment [3].
For the compound `Oc1ccc(CCCNc2nc(NCc3ccccc3-c3ccccc3)nc(NC3CCNCC3)n2)cc1`, the inhibition in experiment [1] is -1.61%; in experiment [2] it was -0.26%; in experiment [3], -0.11%.
`COC[C@H]1CCCN1Cc1ccc(-c2ccc(-c3nc4ccccc4[nH]3)s2)cc1`: the inhibition in experiment [1] came out at 2.15%; in experiment [2] it was 1.84%; in experiment [3] it was 1.25%.
In the case of `NC1=NC(c2ccccc2)(c2ccccc2)C(=O)N1Cc1ccc(-c2cccnc2)cc1`, the inhibition was found to be 2.71% in experiment [1], 1.53% in experiment [2] and 0.52% in experiment [3].
Turning to `COc1ccccc1N1CCN(CCCCNC(=O)c2ccc(NC(=O)c3ccc(OC(F)(F)F)cc3)cc2)CC1`, the inhibition in experiment [1] was 1.23%; in experiment [2], -0.16%; in experiment [3] it was 1.25%.
For the compound `CCNc1cc(C(=O)N[C@@H](Cc2ccccc2)[C@H](O)CNCc2cc(OC)cc(OC)c2)cc(N2CCCC2=O)c1`, the figures for the inhibition in experiment [1], in experiment [2] and in experiment [3] were 7.69%, 9.03% and 6.42%, respectively.
For `CCOc1cc(C(=O)N[C@@H](Cc2ccccc2)[C@H](O)CNCc2cccc(OC)c2)cc(N2CCCCS2(=O)=O)c1`, the inhibition was found to be 5.4% in experiment [1], 5.25% in experiment [2] and 3.08% in experiment [3].
For the compound `COc1ccc(Cl)cc1-c1nc(C(=O)NCCN2CCCCC2)c(C)s1`, the figures for the inhibition in experiment [1], in experiment [2] and in experiment [3] were 1.59%, 2.9% and 5.49%, respectively.
`CCN(CC)CCN(Cc1ccc(-c2ccc(C(F)(F)F)cc2)cc1)C(=O)Cn1c(CCc2cccc(F)c2F)cc(=O)cc1-c1ccccc1`: the inhibition in experiment [1] was 1.88%; in experiment [2], 3.45%; in experiment [3] it was -1.71%.
`O=C(/C=C/c1ccc(Cl)c(Cl)c1)N1CCC(C(O)CN2CCC(c3c[nH]c4ccccc34)CC2)CC1` (stereo not given): the inhibition in experiment [1] is 2.18%; in experiment [2], 1.82%; in experiment [3] it was 0.09%.
For the compound `COc1ccc(C(=O)CCC(=O)N(Cc2ccc(-c3ccc(CNCCc4ccccc4)cn3)cc2)C(C)CN(C)C)cc1F` (stereo not given), the results for the inhibition in experiment [1], in experiment [2] and in experiment [3] were 2.12%, 1.14% and 0.82%, respectively.
Turning to `CCCCCNc1nc2nc(N)nc(N)c2nc1-c1ccccc1`, the inhibition in experiment [1] was 7.52%; in experiment [2], 9.23%; in experiment [3], 0.23%.
On to `COc1cc2c(cc1OC)C(C(=O)Nc1ccc(C(F)(F)F)cc1)C(c1cccs1)N(C)C2=O` (stereo not given), for which the values for the inhibition in experiment [1], in experiment [2] and in experiment [3] were 2.92%, 3.56% and 1.2%, respectively.
Taken in the same sequence, the figures for `Cc1ccc(-n2c(C)nc3c(Nc4ccc(-c5ccncc5)cc4)ncnc32)c(C)c1` were 91.7%, 95.1% and 81%.
The like results for `CC(C)CNCc1ccc(-c2cccc(CN(CCCN3CCN(C)CC3)C(=O)/C=C/c3ccccc3)c2)cc1` were, in that order, 5.83%, 5.21% and 5.27%.
In the case of `CCc1ccc(-c2nc3cc(NC(=O)c4ccc([N+](=O)[O-])o4)ccc3o2)cc1`, the inhibition in experiment [1] came to 1.01%; in experiment [2], 2.33%; in experiment [3], 0.78%.
As to `O=C(N[C@@H](Cc1ccccc1)C(=O)NCCN1CCOCC1)c1ccc(O)c(-c2ccc(Cl)c(Cl)c2)c1`, the inhibition amounted to 2.33% in experiment [1], 2.47% in experiment [2] and 4.35% in experiment [3].
